According to the supplement of paper PMC6555819:

Experiments:
Test in all cases: PBM binding z-score (relative to random genomic background probes); higher = stronger binding; sequences stand for … in GC…GCGATTGACAGCGTAGAATGAAGG
[1] = system: FXR:RXRa (NR concentration 270 nM, RXRa partner concentration 90 nM)
Outline: (§1)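 Ligand-free nuclear receptor dimers were bound for 1 h to custom Agilent 4×180K protein-binding microarrays. Detection used antibodies against each partner (one per run). Binding z-scores rest on regression-normalized fluorescence, with random background probes as the reference.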

[2] = system: LXRa:RXRa (NR concentration 270 nM, RXRa partner concentration 90 nM)
Outline: as §1

[3] = system: LXRa homodimer (NR concentration 270 nM)
Outline: as §1

[4] = system: LXRb:RXRa (NR concentration 270 nM, RXRa partner concentration 90 nM)
Outline: as §1

[5] = system: LXRb homodimer (NR concentration 270 nM)
Outline: as §1

[6] = system: PPARa:RXRa (NR concentration 270 nM, RXRa partner concentration 90 nM)
Outline: as §1

[7] = system: PPARg:RXRa (NR concentration 180 nM, RXRa partner concentration 90 nM)
Outline: as §1

[8] = system: PPARg:RXRa 270nM:90nM, anti-RXR (NR concentration 270 nM, RXRa partner concentration 90 nM)
Outline: as §1

[9] = system: PPARg:RXRa 30nM:10nM, anti-RXR (NR concentration 30 nM, RXRa partner concentration 10 nM)
Outline: as §1

[10] = system: PPARg:RXRa 90nM:30nM, anti-RXR (NR concentration 90 nM, RXRa partner concentration 30 nM)
Outline: as §1

[11] = system: PPARg:RXRa DBDmut IVT, anti-RXR (DBD mutation: RXRa K156A/R161A, NR concentration 270 nM, RXRa partner concentration 90 nM)
Outline: as §1

[12] = system: PPARg:RXRa IVT, anti-PPARg (NR concentration 270 nM, RXRa partner concentration 90 nM)
Outline: as §1

[13] = system: PPARg DBDmut:RXRa IVT, anti-PPARg (DBD mutation: PPARg1 K132A/R137A, NR concentration 270 nM, RXRa partner concentration 90 nM)
Outline: as §1

[14] = system: PPARg DBDmut IVT, anti-PPARg (DBD mutation: PPARg1 K132A/R137A, NR concentration 270 nM)
Outline: as §1

[15] = system: PPARg homodimer (NR concentration 180 nM)
Outline: as §1

[16] = system: PXR:RXRa (NR concentration 270 nM, RXRa partner concentration 90 nM)
Outline: as §1

[17] = system: PXR homodimer (NR concentration 270 nM)
Outline: as §1

[18] = system: RARa:RXR (NR concentration 270 nM, RXRa partner concentration 90 nM)
Outline: as §1

[19] = system: RARa homodimer (NR concentration 270 nM)
Outline: as §1

[20] = system: RARb:RXRa (NR concentration 270 nM, RXRa partner concentration 90 nM)
Outline: as §1

Sequence	PBM binding z-score [1]	PBM binding z-score [2]	PBM binding z-score [3]	PBM binding z-score [4]	PBM binding z-score [5]	PBM binding z-score [6]	PBM binding z-score [7]	PBM binding z-score [8]	PBM binding z-score [9]	PBM binding z-score [10]	PBM binding z-score [11]	PBM binding z-score [12]	PBM binding z-score [13]	PBM binding z-score [14]	PBM binding z-score [15]	PBM binding z-score [16]	PBM binding z-score [17]	PBM binding z-score [18]	PBM binding z-score [19]	PBM binding z-score [20]
GCAGACAGGTGAAACGCAGGTAACTTAGGGTGGC	0.0644	-0.18	-0.522	-0.226	-1.05	0.666	0.771	0.226	-0.508	-0.022	1.09	0.626	-0.0838	-0.922	-0.576	-0.333	-0.519	0.279	-0.246	0.798
ACTTACGGGTCGACGAGGTTATAGCACGCGTATA	1.82	1.97	0.124	1.94	0.314	2.97	1.52	1.22	0.608	0.729	0.585	1.14	0.084	0.394	0.944	2.68	0.798	2.75	-0.198	1.82
ACTCGGAGGACGAAGGTCAGAGCTACGCCAGTGA	0.736	1.2	-0.109	0.941	-0.551	2.3	2.67	3.52	1.07	3.02	-0.0159	0.85	-1.22	-0.524	1.01	1.4	-0.0782	1.77	0.154	2.81
TCTGCTAGGTCAACGATGGCCAGCTAATCTGCTA	3.09	2.21	-0.626	1.34	-0.287	3	2.34	2.77	1.8	2.37	4.07	4.02	0.274	-0.0746	0.165	0.871	-1.29	1.9	-0.648	3.94
ATCTCTAGGTAAACTTCAGTGAAAGATCGATAGA	0.831	0.515	0.351	0.0821	1.21	0.408	0.488	0.399	0.397	0.45	2.68	2.02	1.5	1.2	0.999	0.0812	0.42	0.344	1.42	0.268
TCTTGTAGGTCAGCAGGTTAAGAAAGCTGGCCAA	3.31	2.55	0.186	2.16	0.418	4.35	6.77	5.91	4.19	5.71	6.85	7.39	2.94	2.48	2.31	1.95	-0.0454	2.84	0.787	3.91
ACTCAAAGTTCATCTAGGTAACGTAAGATATGCT	6.73	6.05	5.36	4.18	2.43	4.79	3.49	3.98	1.56	2.74	1.43	2.81	2.23	2.06	3.4	5.34	7.92	4.08	2.11	5.33
CCGAGCAGGCCAGGGTCACTCAAGCATTTCGCTT	2.23	1.75	-0.467	2.16	-1.08	2.97	0.393	1.19	-0.201	0.482	-0.216	0.461	-1.99	-1.55	1.51	2.78	-0.479	3.47	-0.256	2.65
CGTCCAAGGTCAAGGCTAGGTCAGTGAAAGCATT	7.26	5.52	1.5	4.11	-0.26	5.33	4.97	5.35	1.61	4.01	3.68	4.19	-0.104	-0.338	5.83	5.03	1.42	6.19	1.29	5.43
GCTAGCAGGCCATTTGGGTCACGCAATGACGGGC	0.679	0.476	-0.416	0.378	-0.491	2.23	1.32	1.45	0.36	0.648	2.42	3.05	-0.368	-0.646	0.0821	1.13	-0.117	1.88	-0.356	1.91
TCGAGTAGGTTAGTCGGTGCATTCAGCCAACATA	-0.341	-0.428	-0.522	-0.341	-1.16	0.254	-0.329	0.678	1.05	0.958	1.78	1.93	-0.29	-0.55	0.152	0.147	-0.142	0.0978	0.0806	-0.085
ATCGAAAGGTCGACGAGGTGAGTAGACACCGTTT	4.89	3.41	-0.158	2.75	0.205	4.45	3.11	3.63	1.22	2.45	0.417	2.09	0.633	0.273	1.49	2.93	0.455	3.91	0.813	3.89
TCTTGTAGATCAACAGGACGTTAAGAAAGATCGA	0.291	0.413	-0.398	0.173	-0.226	0.653	0.338	1.62	2.86	2.27	1.79	0.305	0.99	0.998	0.259	0.135	-0.241	0.574	0.262	-0.11
ATATGTAGGTTAAGGGCCATTCAGGTTGGTTCGC	0.756	0.989	0.305	0.911	0.0829	4.43	7.86	7.32	6.65	7.62	7.52	6.88	2.91	2.4	1.27	0.874	0.768	0.938	0.601	1.5
TCTATTAGCTGAAGGGCAACCGACGAGTCCGTTT	-0.0805	0.244	-0.393	0.444	-0.429	0.629	0.0411	1.66	2.6	2.2	1.6	0.162	0.664	0.466	-0.169	0.472	0.237	0.362	-0.62	1.29
CGTCAAAGTTCAACTAAGGTAACATAAAGCACGC	7	6.17	4.4	4.25	1.93	5.1	5.41	5.57	2.61	4.55	0.273	2.52	1.34	1.66	3.27	5.54	3.1	4.35	1.57	5.25
GCTACTTGGTCAGTAAAAGGTCACACACCGGTCG	3.65	4.51	4.98	4.37	1.61	4.59	3.39	4.65	2.3	4.1	1.59	3.24	0.501	1.24	5.33	5.09	1.32	6.09	2.99	4.23
GGAACGAGGGCATTCGAGTAGATAGCATGGCGAT	0.816	0.394	-0.428	0.0953	-0.937	1.33	1.11	0.886	-0.0142	0.304	2.87	2.05	-0.011	-0.669	-0.256	0.557	-0.0789	0.335	-0.251	1.56
TCGAGTATGTTAGTCGGGGCATTCAGCCAACATA	-0.336	-0.354	-0.761	0.103	-0.713	-0.0801	-0.372	0.0519	0.966	0.691	0.962	0.119	-0.528	-0.979	-0.491	-0.224	-0.529	-0.247	-0.841	0.204
TCTGCTAGGTCTACGATGGTCAGCTAATCTGCTA	-0.634	-0.811	-1.12	-0.871	-0.759	-0.453	-0.582	-0.0115	1.48	0.437	0.395	-0.0472	-1.03	-0.797	-2.36	-0.731	-1.3	-1.07	-0.904	-0.194
ATCGAAAGGTCGAAGGTGATTATACCCACCCGAA	4.31	3.69	0.425	2.92	0.626	4.48	4.21	4.47	2.33	3.99	0.155	2	1.25	0.935	1.86	2.89	0.393	4.03	0.957	3.5
CCGACTGGGGCATAAGGTTACCAAAAGCCAGCCC	0.243	1.26	-0.202	0.884	-1.26	2.36	2.34	3.15	0.904	2.48	2.7	3.25	-0.301	-0.942	0.779	0.576	-0.64	1.73	0.0494	1.81
CGAACTAGGGCAGAACAGGACAGTGAAGGATGAT	-0.103	-0.326	-0.302	-0.521	-0.666	1.4	2.24	1.47	0.448	0.819	5.8	5.34	0.749	1.12	0.692	-0.477	-0.0295	0.592	0.348	0.687
TCGAGTAGGTTAGGGGGATTCAGAATGGCGTCGA	0.594	0.704	0.047	2.05	5.63	1.63	1.42	3.21	2.01	2.69	2.93	3.21	2.69	5.71	1.41	1.2	0.466	0.482	0.665	1.19
TCATACAGGTAAACAGGTGAAAGTCCGTAAGTTA	0.989	1.11	0.506	1.2	0.202	2.18	1.6	3.16	4.13	3.71	3.22	2.7	0.361	1.11	1.16	1.03	0.792	1.42	1.16	0.895
GCTTACGGCTCAAAGGTTATAGCATGAATAGAAT	0.876	1.45	0.0597	1.7	-0.639	2.62	2.18	3.88	1.46	3.1	-0.386	0.149	-0.0168	0.142	0.0753	1.47	-0.195	2.06	0.137	1.21
CCTAATAGTTGACCATAAGGGCAACCGAAGCTCG	0.919	0.486	0.29	0.606	0.214	0.827	0.664	0.43	0.117	0.37	-0.0162	0.473	0.327	0.353	1.09	0.821	0.596	1.27	1.46	1.72
ATCTCTAGGTAAGATTCAGTTCAGTGAAGAACGC	0.354	0.48	0.604	0.249	0.778	0.179	-0.128	0.299	0.045	0.492	0.989	0.954	0.543	0.745	0.75	0.994	1.17	0.657	1.15	0.123
